Screening data as filed in PubChem.
Rows were chosen to be rich in hits. Some 7.5% of all compounds tested hit in one or more screens of this group.
SMN2 splice up = increases expression of the SMN2 splice variant. HEK293 SMN2-luciferase splicing reporter, luminescence, 30-36 h. AID 1458. Potency, µM (doses to about 46.1 µM), for the others: at the highest dose activity change, positive = activation, hits mostly activators. hit rate 2.8% among 210,000; also: % of control where 0% means no effect; nearly all actives have a fitted effect of over 55% in size
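HEK293 cells carry an SMN2 […]–luciferase reporter in which exon 7 inclusion puts luciferase in frame. Cells were plated 10-12 h before compound addition, then incubated 30-36 h at 37C. ONE-Glo luminescence was read; sodium butyrate at 4.5 mM final served as control.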
KinaseGlo FLuc = counter-screen: inhibitors of Kinase-Glo firefly luciferase | Potency, µM (series often up to 38.3 µM), inactives show top-dose activity change, negative = inhibition, hits mostly inhibitors | Kinase-Glo luciferase, ATP luminescence, 8 min | hit rate 0.28% among 200,000 | Q27757; also: % is scaled to controls: 0 for no effect and ±100 for the full control effect; nearly all actives have a fitted effect of over 60% in size
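Light output from Kinase-Glo luciferase with luciferin and 10 uM ATP in 50 mM imidazole pH 7.2, KCl, MgCl2, Tween 20, BSA; compound pin-delivered, 8-min ambient incubation, then luminescence read.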
ELG1 genotoxic = genotoxicity induction in ELG1-luciferase HEK293T cells | Potency, µM (doses to about 46 µM), for inactives: at the top dose activity change, positive = activation, most hits filed as activators | AID 504466 | hit rate 1.3% among 330,000 | HEK293T ELG1-luciferase reporter, luminescence, 16 h; also: % of control where 0% means no effect; nearly all actives have a fitted effect of over 60% in size
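Step 1: seed 2,000 HEK293T ELG1-luciferase cells per well. Step 2: add compound or DMSO, incubate 16 hr at 37 °C. Step 3: ONE-Glo, 30 min at room temperature, read luminescence.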
Rab9 prom act = activators of Rab9 promoter; Huh7 Rab9 promoter-luciferase reporter, luminescence, 24 h; Potency, µM (titrated, usually from 9.22 µM), for inactives: at the top dose activation, negative = inhibition, hits mostly activators; hit rate 2.8% among 320,000; AID 485297; also: % of control where 0% means no effect; nearly all actives have a fitted effect of over 60% in size
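Promoter activation is measured as luciferase luminescence in Huh7 cells stably transfected with a Rab9 promoter–luciferase construct, following 24 h compound exposure at 37 °C and 10 min reagent incubation at ambient temperature.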
NPC1 promoter act = activators of NPC1 promoter | Huh7 NPC1 promoter luciferase reporter, 24 h | Potency, µM (highest dose often 9.22 µM), for inactives: at the highest dose activation, usual class: activators | hit rate 2.4% among 320,000 | AID 485313; also: % of control where 0% means no effect; nearly all actives have a fitted effect of over 60% in size
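Huh7 cells stably carrying NPC1 promoter–luciferase, plated in Opti-MEM with 10% FBS for 2 h, were exposed to compound in DMSO for 24 h at 37 °C; luciferase reagent was added for 10 min and luminescence read.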
FLuc counter = counter-screen for miR-21 project: firefly luciferase inhibitors or activators. purified FLuc, Km substrates, luminescence inhibition. Potency, µM (series often up to 57.5 µM), inactives show at the highest dose activity change, negative = inhibition, usual class: inhibitors. hit rate 6.9% among 360,000. AID 588342;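 also: plate controls were vehicle for no effect and reference inhibitor for full effect; nearly all actives have a fitted effect of over 55% in size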
Target sequence (P08659 whole entry, looked up): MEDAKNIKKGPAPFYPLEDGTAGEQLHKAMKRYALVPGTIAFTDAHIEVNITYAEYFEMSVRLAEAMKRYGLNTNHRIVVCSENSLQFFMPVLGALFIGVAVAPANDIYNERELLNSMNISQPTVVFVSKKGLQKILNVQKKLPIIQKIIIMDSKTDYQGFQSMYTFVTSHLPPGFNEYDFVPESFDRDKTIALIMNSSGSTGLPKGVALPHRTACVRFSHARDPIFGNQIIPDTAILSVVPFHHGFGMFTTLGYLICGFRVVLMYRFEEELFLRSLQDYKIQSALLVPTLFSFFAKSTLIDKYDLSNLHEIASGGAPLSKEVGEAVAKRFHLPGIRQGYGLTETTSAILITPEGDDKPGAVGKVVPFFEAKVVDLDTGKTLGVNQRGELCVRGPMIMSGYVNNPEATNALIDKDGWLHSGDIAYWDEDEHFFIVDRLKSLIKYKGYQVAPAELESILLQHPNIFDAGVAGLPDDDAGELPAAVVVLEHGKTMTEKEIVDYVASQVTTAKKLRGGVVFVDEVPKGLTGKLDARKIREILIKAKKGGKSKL
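Biochemical qHTS of compounds, final roughly 60 µM downward over six points, against 10 nM purified firefly luciferase using Km concentrations of substrates (10 uM D-luciferin, 10 uM ATP) in Tris acetate pH 7.5 buffer; luminescence output.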
Numbers without * were called inactive; ? = inconclusive; . = no result given; [ ] = dose if it differs, or a comment. Calls follow the shape of the dose curve; as a rule, active = well fitted curve in the direction sought with a large enough effect; inconclusive = small, poorly fitted or top-dose-only effect, or another doubt; inactive = no such curve, though single readings can be large; an effect the other way counts as inactive or inconclusive. Potency is read from the fitted curve at half-maximal effect.

SMILES | SMN2 splice up | KinaseGlo FLuc | ELG1 genotoxic | Rab9 prom act | NPC1 promoter act | FLuc counter
COc1cccc(C(=O)Nc2ccncc2)c1 | . | -7% | -5% | 3% | -2% | -8%
Cc1ccc(-c2nn(C)c(=O)c3ccccc23)cc1S(=O)(=O)N1CCCC1 | 13% | 2% | 16µM* | -1% | -4% | 0%
CCOC(=O)c1c(C)[nH]c(C(=O)COC(=O)CCSc2ccccc2)c1C | 23% | -1% | ? | 2% | 9% | 17µM*
Fc1ccc(-n2ncc3c(SCc4cccnc4)ncnc32)cc1 | -32% | 0% | 23µM* | ? | 25% | 6.7µM*
O=C(NCc1cc([N+](=O)[O-])ccc1O)c1cccnc1Sc1ccccc1Cl | . | . | -8% | -5% | -5% | 15µM*
CC(C)NC(=O)c1ccc(COc2ccc(C(C)(C)C)cc2)o1 | . | . | 14% | 12% | ? | ?
CCC(=O)C1CCCN(C(=O)CCc2nnc(-c3ccc4c(c3)OCO4)o2)C1 (stereo unspecified) | . | . | ? | ? | 14% | ?
COC(=O)c1c(Oc2ccc(Br)cc2)nnc(-c2ccccc2)c1-c1ccccc1 | -60% | . | . | . | . | -3%
CCN(c1ccccc1)S(=O)(=O)c1ccc(F)c(C(=O)Nc2ccc(C)cc2)c1 | . | . | . | . | . | -2%
O=C(Nc1nnc(SCc2ccccc2)s1)c1cc2c(s1)CCCC2 | -35% | -4% | ? | 20% | 10% | ?
COc1cccc(-c2nc(S(=O)(=O)c3ccc(Cl)cc3)c(NCc3ccccc3)o2)c1 | -1% | . | . | . | . | -5%
CCN(CC)C(=O)COc1ccc2oc(-c3ccco3)cc(=O)c2c1 | . | 1% | 10% | 27% | 14% | 15µM*
Clc1ccc2nc(CSc3nncn3-c3ccccc3)cn2c1 | -8% | -1% | 0% | 1% | -2% | 5%
Cc1c(CNCCCc2ccccc2)c(C(=O)O)c(C)n1Cc1cccc(Cl)c1 | -2% | . | . | . | . | -8%
Cc1cccn2cc(-c3cc4ccccc4oc3=O)nc12 | . | ? | 0.82µM* | 0.14µM* | 0.11µM* | 0.19µM*
N=C1S/C(=C\c2ccco2)C(=O)N1c1nccs1 | -36% | -8% | ? | ? | ? | 11µM*
COc1cc(C(=O)NCCOc2ccccc2C)c(Br)c(OC)c1OC | -6% | -3% | -1% | 3% | 1% | 4%
O=C(N/N=C/c1ccncc1)c1cccc(NC(=O)c2ccc(Cl)cc2)c1 | -18% | 1% | 2% | -3% | -2% | -7%
O=[N+]([O-])c1cccc(-c2ccc(C(=S)N3CCOCC3)o2)c1 | 11µM* | -1% | ? | 1.1µM* | 2.8µM* | 3µM*
CCCc1cc(=O)[nH]c(Nc2ccc(O)cc2C)n1 | 15% | . | . | . | . | 0%
COc1cccc(-c2ccc3c(N)c(C(=O)NC4CC4)sc3n2)c1 | . | . | ? | ? | 2µM* | 3µM*
Cc1ccc(-c2cc(=O)c3cc(Cl)ccc3[nH]2)cc1 | . | 0%[39.9 µM] | ? | 4µM* | ? | 0.54µM*
COC(=O)c1ccc(NC(=O)CCn2cccn2)cc1 | . | . | . | . | . | 6%
Cc1nc(Cl)sc1C(=O)Nc1ccc(C(C)(C)C)cc1 | . | . | ? | -1% | 25% | 11µM*
CCc1nnc(NC(=O)c2cc(-c3ccc(C)o3)nc3ccccc23)s1 | . | . | -1% | 2% | -1% | 11µM*
SMILES | SMN2 splice up | KinaseGlo FLuc | ELG1 genotoxic | Rab9 prom act | NPC1 promoter act | FLuc counter
Cc1cc(=O)[nH]c2ccc(S(=O)(=O)Nc3ccc(O)cc3)cc12 | . | . | 15% | 0% | 0% | -2%
CCCOc1ccc(/C=C/C(=O)N2CCN(c3ccccn3)CC2)cc1 | -9% | 1% | 2% | 2% | -3% | ?
N#C/C(=C/c1ccc(N2CCCC2)c([N+](=O)[O-])c1)c1nc2ccccc2[nH]1 | 8% | -2% | 3% | ? | ? | 6µM*
O=C(NCCCN1CCOCC1)C(=O)NCc1ccc(Cl)cc1 | -11% | -4% | 0% | -6% | -5% | 0%
CN(C)c1cccc(C(=O)Nc2cccc(S(=O)(=O)NC3=NCCC3)c2)c1 | . | . | ? | 2.2µM* | 2.8µM* | 21µM*
O=C(Cc1ccccc1)Nc1nc2ccccc2s1 | ? | 1% | 13% | 27% | 25% | 27µM*
O=C(Nc1ccn(Cc2ccccc2F)n1)c1ccc(COc2ccccc2Cl)cc1 | -84% | -6% | -9% | -15% | -2% | -3%
COc1ccc(C(=O)Nc2nc(CC(=O)NCCc3cccc(OC)c3)cs2)cc1 | . | . | -5% | 1% | 14% | 13µM*
c1ccc(CSc2nnc(-c3cccs3)o2)cc1 | ? | -3% | ? | ? | 2.8µM* | 12µM*
CCc1cccc(NC(=O)C(c2ccccc2)N2Cc3ccccc3C2=O)c1 (stereo unspecified) | . | . | . | . | . | -10%
O=C(CCCC(=O)N1CCN(c2ccccc2F)CC1)c1ccccc1 | . | . | ? | 4.5µM* | ? | 27µM*
CC(=O)c1sc(-c2ccc(Cl)cc2)cc1N | . | . | ? | 13% | 4% | ?
CC1(C)Cc2c(sc3nc(-c4cccs4)n(N)c(=O)c23)CO1 | -9% | -3% | -15% | 2.8µM* | ? | 6µM*
COc1ccccc1NC(=O)c1c(O)c2ccccc2[nH]c1=O | . | . | 8% | ? | 1.3µM* | ?
CCCC(=O)NC(=S)Nc1cccc(NC(=O)c2ccc(Cl)cc2Cl)c1 | . | . | -5% | -11% | -4% | 13µM*
COC(=O)c1ccc2c(=O)n(CCCCCC(=O)NCCc3ccc(Cl)cc3)c(=O)[nH]c2c1 | . | . | . | . | . | -6%
Cn1sc(NC(=O)c2ccc(Cl)cc2)nc1=O | ? | -3% | ? | 3.5µM* | 4µM* | 2.4µM*
Cc1ccccc1CN1CCN(CC(=O)NCc2ccccc2Cl)C1=O | . | . | . | . | . | -16%
CSC1=N/C(=C\c2cccnc2)C(=O)N1c1ccccc1 | 11% | -1% | 15% | -3% | 1% | 12µM*
CN(C)c1ccc(-c2c(-c3ccc4c(c3)OCO4)noc2-c2ccsc2)cn1 | . | . | -1% | 9% | 10% | ?
O=C(N/N=C/c1ccccn1)c1ccc2nc[nH]c2c1 | . | . | -12% | 3% | 21% | ?
COc1cc(SC)ccc1C(=O)NCCOc1ccc(Cl)cc1 | -11% | 3% | -2% | 1% | 0% | -16%
COc1cc(NC(=O)c2ccccc2)cc(OC)c1 | ? | -18% | ? | ? | 6.3µM* | 19µM*
Cc1ccc(CNC(=O)CN2C(=O)C3(SCC(=O)N3c3cc(C)cc(C)c3)c3ccccc32)cc1 (stereo unspecified) | . | . | . | . | . | -8%
O=C(Cc1nnc(NC(=O)Nc2ccccc2)s1)Nc1ccccc1 | . | . | 7% | 0% | 0% | -1%
